# Laboratory results published in ChEMBL document CHEMBL4513216, “Probing the Open Global Health Chemical Diversity Library for Multistage-Active Starting Points for Next-Generation Antimalarials” (ACS Infect Dis, 2020).
# In all, about 69,000 compounds went through this assay and about 8,600 (12%) showed an effect of 50% or more. The sample holds strong results, similar compounds and a random draw of the others, so the mix is not that of the screen.
# Tested on: Plasmodium berghei
# Assay: Screen against P. berghei liver stage (PbLuc), transformed with Luciferase, at 10uM
# Assay type: functional, HepG2
# Conditions: tested at 10 uM
row,Compound,INHIBITION
1,Cn1cccc1CN1CCC2(CC1)CC(Oc1cccnc1)C2,24.6%
2,O=C1CSC(c2ccc(O)c(Cl)c2)c2c(n(C3CCOCC3)[nH]c2=O)N1 (stereo unspecified),15%
3,Cc1nc(C)n(CC2CCCN(CCOc3cccc(F)c3)C2)n1 (stereo unspecified),48.4%
4,O=C(CCc1cccs1)N1CCC(N2CCNC2=O)CC1,27.8%
5,Cc1nsc(N2CCN(C(=O)Nc3cccc(F)c3)CC2)n1,68.3%
6,COC(=O)c1ccc2c(-c3ccnc(NCCO)n3)c[nH]c2c1,10%
7,Cn1nc(CN2CCCC2)c2c1CN(CC1CC1)CC2,11.6%
8,CCS(=O)(=O)CCN1CCC(N(C)Cc2noc(C(C)C)n2)C1 (stereo unspecified),21.2%
9,Cc1nn(C)c2cnn(CC(=O)NCc3ccccc3F)c12,41.6%
10,CCC1=N[C@@]2(CC[C@@H]3CN(Cc4ccccc4C)C[C@@H]32)C(=O)N1C,46.6%
11,c1cnc(C2CCCN(Cc3ccsc3)C2)cn1 (stereo unspecified),25.4%
12,CCOC(=O)CNC(=O)c1cccnc1Sc1cc(OC)ccc1OC,3.58%
13,Cc1nn(C)cc1-c1cc(C(F)F)nc(NC2CCCCC2)n1,26.9%
14,O=C(NCC[S+]([O-])Cc1ccccc1)c1ccc2[nH]c(=O)[nH]c2c1 (stereo unspecified),35.2%
15,Cc1nnc2n1CCN(C(=O)C1CCC(n3cccc3)CC1)C2 (stereo unspecified),20.8%
16,COc1ccc(N2CCN(C(=O)c3cc(=O)c(OC)c[nH]3)CC2)cc1,-13.8%
17,Cc1cc(Nc2cnccn2)cc(C2CCCNC2)n1 (stereo unspecified),19.5%
18,CCc1ncc(C(=O)NCCNc2ccncc2)s1,23.4%
19,c1cc(N2CCCC2c2cnccn2)ncn1 (stereo unspecified),-3.31%
20,COc1ccc(NC(=O)CCSc2ccc3nncn3n2)c(OC)c1,28.1%
21,Cc1nn(C)c2cnn(CC(=O)NCc3ccc4c(c3)OCO4)c12,36.6%
22,CCOCCC(=O)NCc1ccnc(NC2CC2)c1,41.5%

row,Compound,INHIBITION
1,CS(=O)(=O)N1CCCC(Cc2cnc(Br)cn2)CC1 (stereo unspecified),37.8%
2,CNC(=O)C1CCCN(C(=O)c2ccccc2-n2cc(CN)cn2)C1 (stereo unspecified),1.62%
3,Cc1cnn(CC2CN(Cc3nc(C)no3)CCO2)c1 (stereo unspecified),4.71%
4,CCN(CC)CC1CCN(Cc2ccn(C)c(=O)c2)CC1,-18%
5,CC(C)(C)c1n[nH]c(C2CN(Cc3nnc(C4CCC4)o3)CCO2)n1 (stereo unspecified),-38.2%
6,COc1cc(CCC(=O)N2CCC(c3cncc(C)n3)CC2)on1,14.85%
7,CCN(CC)CCNc1c(-c2ccccc2)c(=O)c1=O,4.07%
8,Cc1nc(C)n(CC2CCCN2CC(=O)NC2CCOCC2)n1 (stereo unspecified),38.5%
9,Cc1cc(C(=O)N2CCC[C@]3(C[C@@H](OCC4CC4)CO3)C2)no1,21.8%
10,COc1ccc2c(c1)OCC(CNC(=O)c1ccncc1)C2 (stereo unspecified),4.2%
11,NS(=O)(=O)CC1CCCN(C(=O)CCCC2CCCC2)C1 (stereo unspecified),43.8%
12,Cc1ccc(-c2nc(CN3CCOC(Cn4cccn4)C3)co2)cc1 (stereo unspecified),49.8%
13,COCc1noc(C2(c3ccc(F)cc3)CC2)n1,11.6%
14,COC(=O)c1ccoc1CN(C1CC1)C1CCS(=O)(=O)C1 (stereo unspecified),42.8%
15,FC(F)(F)CCc1ccnc(NC2CCC(n3cnnc3)CC2)n1 (stereo unspecified),32.3%
16,NC(=O)[C@@H]1Cc2ccccc2CN1S(=O)(=O)N1CCCCCC1,32%
17,CS(=O)(=O)N[C@@H]1CCN(Cc2cccs2)[C@H]1Cc1cccnc1,-21.4%
18,CS(=O)(=O)Nc1ccc2c(c1)NC(=O)CC2c1cnn2cccnc12 (stereo unspecified),-27.5%
19,Cc1cccc(CNC(=O)CC2CCN(S(C)(=O)=O)CC2)n1,-20.6%
20,N#Cc1ccc(N2CCC3(CCC(=O)N3Cc3ccncc3)CC2)nc1,43.9%
21,Cc1ccc(CNC(=O)C2=NOC3(CCCNC3)C2)cc1 (stereo unspecified),-13.1%
22,CCCn1cc(C(=O)n2nc(C)cc2C)c(S(=O)(=O)N2CCSCC2)n1,0%

row,Compound,INHIBITION
1,Cc1ncsc1CN1CCOC(C)(C(=O)N2CCOCC2)C1 (stereo unspecified),-3.94%
2,CSCC(C)(O)CNC(=O)c1ccc(Br)cc1F (stereo unspecified),-59.2%
3,C=C(C)CN(CC)C(=O)CN(C)C1CCc2ccccc21 (stereo unspecified),-2.725%
4,NC(=O)c1c(NC(=O)CCCC(=O)O)sc2c1CCc1ccccc1-2,33%
5,CCS(=O)(=O)NCc1cccnc1N1CCCC(O)C1 (stereo unspecified),89.1%
6,O=C(NC[C@H]1OC[C@@H](NC2COC2)[C@@H]1O)C1CCCC1,29%
7,N#CCCSc1nnc(Cc2ccccc2F)o1,20.5%
8,CC(OCC1CC1)C(=O)Nc1cccc(C(=O)Nc2ccncc2)c1 (stereo unspecified),82.4%
9,COc1ccc(CN2CCSCC2)c(OC)c1,33.1%
10,CSC(C)C(=O)N(C)CCCc1cc(-c2ccccc2)no1 (stereo unspecified),57.75%
11,CCC(=O)N1CCCc2c(cnn2C)C1,-5.452%
12,COCC1CN(CC2CC2)Cc2nccn2C1 (stereo unspecified),35.7%
13,Cc1ccc(CN2CC[C@H]3[C@H]2CCN3S(=O)(=O)C2CC2)cc1,8.85%
14,C=C(C)COc1cccc(C(=O)N2CCC(O)(c3ccccc3)CC2)c1,65.6%
15,Cc1ccnc(CNC(=O)C2CC(=O)N(CCN(C)C)C2)c1 (stereo unspecified),8.41%
16,Cn1ccc(NC(=O)Cc2ccccc2F)n1,57.1%
17,Cn1cc(NC(=O)N2CCC2c2ccccc2)ccc1=O (stereo unspecified),6.1%
18,CC1=Nc2c(c(=O)[nH]n2C2CCOCC2)C(c2cccc(Br)c2)S1 (stereo unspecified),3.95%
19,Cc1noc(NC(=O)c2ccc(F)cc2)n1,25.1%
20,Cc1cc(C)n(CCCNc2ncnc3c2NC(=O)CN3)n1,57.3%
21,Fc1cccnc1Oc1cc(F)c(CN2CCCC2)c(Cl)c1,60.9%
22,COc1cccc(C(C(=O)O)N(C)Cc2ccc(C)o2)c1 (stereo unspecified),46.7%

row,Compound,INHIBITION
1,Cc1ccc(-c2nc(CC3CCN(C)CC3)no2)cc1N1CCNC1=O,14.1%
2,N#Cc1ccc(OCC(O)CN2CCC(Cn3cccn3)CC2)cc1 (stereo unspecified),5.7%
3,COc1cc(Oc2ccc(C(F)(F)F)cn2)ccc1CN1CCCC1,91.5%
4,CCN1CCN(C(=O)C2CCCc3[nH]ncc32)CC1 (stereo unspecified),-24.9%
5,Cc1nc(CN2CCCN(C(=O)c3c(C)oc(C)c3C)CC2)cs1,-4.16%
6,CCOc1cccc(C(=O)Nc2ccncc2)c1,50.3%
7,CC(C)COCC(NC(=O)c1ccccn1)c1ccco1 (stereo unspecified),8.25%
8,CCN1CCN(C2CCN(Cc3nc(C4CC4)no3)CC2)C1=O,33.8%
9,CCn1cc(S(=O)(=O)NCc2ccnc(-n3ccnc3)c2)cn1,-0.85%
10,COC(=O)Cn1c(=O)cc(C(F)F)c2c(C)nn(CC(F)F)c21,-12.975%
11,CCn1c(C2CCNCC2)nn(CCn2cncn2)c1=O,32%
12,COc1ccc(CNCc2ccnc(N3CCOCC3)c2)c(OC)c1,29.6%
13,CCOC(=O)CN1C(=O)CN(S(C)(=O)=O)CCC(OC)c2ccccc21 (stereo unspecified),54.8%
14,CCn1cnnc1CNC(=O)N1CCN(c2nc(C)c(C)s2)CC1,60.5%
15,Cc1cc(N2CCCN(C(=O)Cc3ccc(O)c(Cl)c3)CC2)ccn1,65.1%
16,O=C(O)CNc1cc(-c2cc(C3CC3)ncn2)c2cc[nH]c2n1,19.5%
17,CCS(=O)(=O)N1CCC(NC(=O)c2cc(C(C)C)ccc2O)CC1,-7.1%
18,CN(CCC(O)c1ccccc1)Cc1nc(-c2ccccc2)no1 (stereo unspecified),62.9%
19,CCN(c1ccccc1)S(=O)(=O)c1cc(C(=O)O)cc2c1CCC2,56.5%
20,Cc1nc(N2CCCC2)nc2c1CCN(C(=O)C1CCC1)CC2,-21.1%
21,Cc1cc(CCC(N)=O)cc(C2CCCN2Cc2ccccn2)n1 (stereo unspecified),18.3%
22,CC(=O)CCCC(=O)N(Cc1ccsc1)CC(C)C,35%

row,Compound,INHIBITION
1,Cc1nc(CN2C(=O)CC[C@@H]3[C@H]2CCN3C2CCOCC2)cs1,50%
2,CNC(=O)NC(=O)CCSCc1cc(Cl)cc2cccnc12,-51.1%
3,O=C(NCCCc1ccccn1)c1cn(CCN2CCNCC2)nn1,-37.8%
4,CCC(=O)c1ccc(OCC(=O)NCC2CCCO2)cc1 (stereo unspecified),3.48%
5,CCOCCCn1c(NC(=O)c2scnc2C)nc2ccccc21,69.8%
6,CC(=O)c1c(C)nn(S(=O)(=O)c2ccc(C)c(C)c2)c1C,4.97%
7,Cc1c[nH]c(CN2CCC3(CCCN(Cc4ccc(F)c(F)c4)C3)C2)n1 (stereo unspecified),42.2%
8,Cn1c(SCC(O)COCc2ccccc2Cl)nnc1C1CC1 (stereo unspecified),36.6%
9,Cc1ccc(S(=O)(=O)NC(=O)CCc2ccco2)cc1N(C)C,-18.9%
10,O=C(O)c1cc(C2CC2)nc2c(Cl)cnn12,29.2%
11,Cc1cc(-c2nn(C)c(Cl)c2CN2CC[C@H](CO)[C@@H](O)C2)no1,36.7%
12,Cc1ncc2c(n1)CN(Cc1nc3c(F)cccc3[nH]1)CC2,0.902%
13,CCCc1n[nH]c(=O)n1Cc1ccc(OC)cc1,-32.6%
14,Cn1nc(COc2cncnc2)c2c1CCN(Cc1ccccn1)C2,24.9%
15,Nc1ccnc(CNc2cc(F)ccc2OCC2CCCO2)n1 (stereo unspecified),54.4%
16,Cc1cn2nc(N3CCN(Cc4c(C)noc4C)CC3)sc2n1,58.5%
17,CN(C)c1ccc(C(=O)N2CCN(Cc3cscn3)CC2)cn1,-0.219%
18,CN(Cc1ccc(F)cc1)CC1(O)CCN(C(=O)c2ccncc2)C1 (stereo unspecified),27.8%
